Source: PubChem BioAssay (several laboratories)
This is a sample that favours compounds with a hit; in the whole collection about 2.9% have one here.
MEKK3 PB1 HTS – modulators of MEKK3-MEK5 PB1 binding, primary screen, biochemical, wildtype MEKK3, multiplex bead flow cytometry, Alexa488-MEK5 | AID 1529, 2009 | bead-based flow cytometry, Alexa488-MEK5 binding to MEKK3; actives lie on both sides; 0 = blocked by unlabeled MEK5, 100 = vehicle | 1.4% of 290,000 active | binding response (% of control), % at 10 µM;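 active means binding response more than 3 SD above or below the average of its plate-row segment, actives on both sides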;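 further: Alexa488 bead fluorescence after subtracting the streptavidin-only scavenger bead signal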
Target sequence (Q99759 whole entry, looked up): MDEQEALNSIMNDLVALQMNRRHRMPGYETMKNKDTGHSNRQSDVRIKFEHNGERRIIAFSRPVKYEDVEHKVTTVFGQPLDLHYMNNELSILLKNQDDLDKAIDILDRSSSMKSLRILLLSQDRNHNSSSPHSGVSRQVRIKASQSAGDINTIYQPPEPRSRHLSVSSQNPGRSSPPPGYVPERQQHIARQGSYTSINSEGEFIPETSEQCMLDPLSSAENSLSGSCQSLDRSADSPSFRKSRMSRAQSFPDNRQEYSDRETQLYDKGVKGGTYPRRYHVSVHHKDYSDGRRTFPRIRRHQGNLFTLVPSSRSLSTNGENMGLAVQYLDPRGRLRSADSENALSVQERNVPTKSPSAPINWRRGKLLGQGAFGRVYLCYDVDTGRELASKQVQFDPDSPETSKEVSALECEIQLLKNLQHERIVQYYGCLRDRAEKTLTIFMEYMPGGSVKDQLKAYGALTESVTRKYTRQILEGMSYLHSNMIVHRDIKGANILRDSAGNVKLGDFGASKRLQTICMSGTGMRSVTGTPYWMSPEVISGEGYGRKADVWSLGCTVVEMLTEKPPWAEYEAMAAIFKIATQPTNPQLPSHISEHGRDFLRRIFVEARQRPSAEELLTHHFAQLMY
CRFR2-BP ag – agonists of CRF-BP/CRF-R2 complex, primary screen, cell-based, HEK293, calcium dye fluorescence, uHTS. calcium dye fluorescence (FLIPR); percent of saturating CRF peptide response. activation, % at 13.2 µM. CRF-binding protein / CRF receptor 2 complex (human). 0.46% of 350,000 active;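 active means activation of at least 50%, plus an integration ratio under a set limit after plate pattern correction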
CRFBP-R2 block – antagonists of CRF-BP/CRF-R2 complex, primary screen, cell-based, HEK293, calcium dye fluorescence, uHTS | CRF-induced calcium fluorescence | inhibition, % at 11.8 µM | 0.59% of 350,000 active | AID 588475, 2011;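 active means inhibition of the ligand-induced calcium signal above about 50% at the single tested concentration, limit read from the data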
MEKK2 mut-MEK5 – MEK5 binding signal on mutant MEKK2 PB1, primary screen, biochemical, multiplex bead flow cytometry, Alexa488-MEK5 | Alexa488-MEK5 binding to MEKK2 mutant | 0.35% of 290,000 active | AID 1530, 2009 | percent response, % at 10 µM; in the data active means percent response above about 24%, passing the limit was not always enough
ABCB6 inh 2 – ABCB6 transporter inhibitors, primary screen, K562-ABCB6 cells, flow cytometry, MLPCN library; AID 602162, 2011; ATP-binding cassette sub-family B member 6 (Homo sapiens), Q9NP58; K562-ABCB6 porphyrin accumulation, 1 h; hits give low values; fluorescence ratio to DMSO, % at 10 µM; 0.19% of 360,000 active;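 active means fluorescence ratio to DMSO below 75%, the collection mean minus 3 SD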;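 further: signal is porphyrin accumulated inside mitochondria; lower ratio means ABCB6 inhibition with less porphyrin fluorescence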
MEKK2 WT-MEK5 – modulators of MEK5 binding to wildtype MEKK2, primary screen, biochemical, multiplex bead flow cytometry, Alexa488-MEK5. Mitogen-activated protein kinase kinase kinase 2 (Homo sapiens), Q9Y2U5. Alexa488-MEK5 binding to MEKK2 WT; actives lie on both sides. binding response (% of control), % at 10 µM. 1.1% of 290,000 active. AID 1531, 2009; in the data active means binding response below about 67% or above about 130%
MEKK2wt confirm – modulators of MEK5 binding to wildtype MEKK2, confirmation, biochemical, single concentration, multiplex bead flow cytometry; AID 1892, 2009; Alexa488-MEK5 binding to MEKK2 WT; actives lie on both sides; 2.4% of 5,900 active; shares compounds with MEKK3 PB1 HTS; binding response (% of control), % at 10 µM; in the data active means binding response below about 16% or above about 210%; inactive means in between
MEKK2mut confirm – mutant MEKK2 PB1-MEK5 binding signal retest – biochemical, single concentration, multiplex bead flow cytometry, confirmation; shares compounds with MEKK3 PB1 HTS; Alexa488-MEK5 binding to MEKK2 mutant; percent response, % at 10 µM; 2% of 5,900 active; in the data active means percent response mostly above about 71%, no sharp cut-off; inactive means mostly below about 38%;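 further: higher means compound restores mutant binding toward wildtype level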
MEKK3-MEK5 inh – MEKK3 wild-type PB1 binding to MEK5, inhibitors, confirmation, biochemical, bead multiplex flow cytometry, single concentration, wildtype; 1.8% of 5,900 active; binding response (% of control), % at 10 µM; Alexa488-MEK5 binding to MEKK3; hits give low values; AID 1894, 2009; shares compounds with MEKK3 PB1 HTS;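 active means binding response below 72% of control, or above a set upper limit, though filed actives all read lower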
Hits are given with their value; – = inactive; · = no result given; [ ] = dose if it differs, or a comment.

SMILES	MEKK3 PB1 HTS	CRFR2-BP ag	CRFBP-R2 block	MEKK2 mut-MEK5	ABCB6 inh 2	MEKK2 WT-MEK5	MEKK2wt confirm	MEKK2mut confirm	MEKK3-MEK5 inh
CCOc1ccccc1NC(=O)CSc1nnnn1C1CCCC1	–	–	–	–	–	–	·	·	·
COc1ccc(N2CCN(C(=O)C(=O)c3cn(CC(=O)N4CCOCC4)c4ccccc34)CC2)cc1	–	–	–	–	–	–	·	·	·
Cc1c(C#N)c(N=CN(C)C)c(C(=O)c2ccc(Br)cc2)n1-c1ccccc1	–	–	–	–	–	69[inhibitor]	–	–	–
CCn1c(SCC(=O)N(C)c2c(N)n(Cc3ccccc3)c(=O)[nH]c2=O)nc2ccccc21	–	–	–	–	–	–	·	·	·
Cc1cc(OCC(=O)Nc2ccncc2)cc(C)c1Cl	–	–	–	–	–	–	·	·	·
COc1ccc(OC)c(-c2csc(NC(=O)COC(=O)c3ccc(NC(=O)CC#N)cc3)n2)c1	·	–	–	·	–	·	·	·	·
O=C1[C@@H]2[C@@H]3C[C@@H]([C@H]4ON=C(c5ccc(Cl)cc5Cl)[C@@H]34)[C@@H]2C(=O)N1C1CCCCC1	144.0	–	–	–	–	–	–	–	–
CC(C)Cn1cnc2c(c(-c3ccccc3)c(-c3ccccc3)n2Cc2ccco2)c1=N	–	–	–	–	–	134.0	–	–	–
CCOc1ccccc1N(CC(=O)O)S(=O)(=O)c1ccccc1	–	–	–	–	–	–	·	·	·
Cc1nc(Cl)c(C#N)cc1-c1ccccc1	–	–	–	–	–	–	·	·	·
COc1ccc(C(=O)c2ccccc2)cc1	–	–	–	–	–	–	·	·	·
CS(=O)(=O)N(CC(=O)N1CCOCC1)c1cccc(Cl)c1	·	–	–	·	–	·	·	·	·
COc1ccc(OCC(=O)Nc2ccc3c(c2)nc(CN2CCCC2)n3C)cc1	–	–	–	–	–	–	·	·	·
O=C(Cc1coc2ccc3ccccc3c12)NC1CCCc2ccccc21 (stereo not given)	135.0	–	–	–	–	–	–	–	–
CCc1ccc2nc(NC(=O)C3CSC4(C)CCC(=O)N34)sc2c1 (stereo not given)	·	–	–	·	–	·	·	·	·
CS(=O)(=O)N(CCCC(=O)N1CCCCCC1)c1cccc(Cl)c1	–	–	–	37.0	–	–	–	–	–
CCN1CCN(C(C)CCc2ccccc2)CC1 (stereo not given)	–	–	–	–	–	–	·	·	·
CN(CCc1ccccc1)C(=O)c1ccc(NC(=O)Cc2ccc(NC(=O)C3CCCN(C(=O)C4CC4)C3)cc2)cc1 (stereo not given)	·	–	–	·	–	·	·	·	·
S=C(Nc1ccccc1)Nc1cc(Cl)ccc1Oc1ccccc1	123	–	–	–	–	–	–	–	–
COC(=O)c1ccccc1S(=O)(=O)N1CCC(C(=O)NC2CCCCC2C)CC1 (stereo not given)	·	–	–	·	–	·	·	·	·
CCOC(=O)c1c(C)[nH]c(C)c1C(=O)CSc1nc2ccccc2n1CC	135.0	–	–	–	–	–	–	–	–
Cc1cc2ncn(CCC(=O)NC(C)(C)C)c2cc1C	3.0[inhibitor]	–	–	–	–	4.0[inhibitor]	–	–	–
O=C(CN1CCC(O)(c2cccc(F)c2)CC1)NCCc1c[nH]c2ccccc12	–	–	–	–	–	178.0	–	–	–
O=C(O)C12CC3CC(C1)CC(n1ncc(N4CCN(c5ccccc5)CC4)c(Cl)c1=O)(C3)C2	145	–	–	–	–	–	–	–	–
Cc1[nH]c2ccccc2c1/C=N/NC(=O)c1cccs1	–	–	–	128.0	–	–	–	–	–
SMILES	MEKK3 PB1 HTS	CRFR2-BP ag	CRFBP-R2 block	MEKK2 mut-MEK5	ABCB6 inh 2	MEKK2 WT-MEK5	MEKK2wt confirm	MEKK2mut confirm	MEKK3-MEK5 inh
Cn1c(-c2c(N)n(-c3ccccc3)c3nc4ccccc4nc23)nc2ccccc21	68[inhibitor]	86	–	–	–	–	–	–	–
CC(C)OCc1ccc(C(=O)N2CCN(CC(=O)N3CCCC3)CC2)cc1	·	–	–	·	–	·	·	·	·
CSc1ccc(/C=N/NC(=O)CN2CCN(Cc3ccccc3)CC2)cc1	–	–	–	–	–	–	·	·	·
Cc1onc(-c2c(F)cccc2Cl)c1C(=O)OCC(=O)NC1CC1	70.0[inhibitor]	–	–	–	–	–	–	–	–
C=C1CCC[C@]2(C)C[C@H]3OC(=O)C(CNC(C)CCCC(C)C)[C@H]3CC12 (stereo not given in full)	–	–	–	–	–	138.0	–	–	–
O=C1CN(S(=O)(=O)c2cc(Br)ccc2Br)CCN1	·	–	–	·	–	·	·	·	·
O=C(NCCc1ccc(F)cc1)c1ccc([N+](=O)[O-])cc1	–	–	–	–	–	–	·	·	·
CCOC(=O)Cc1nc(-c2ccccc2)n[nH]1	–	–	–	–	–	1.0[inhibitor]	–	–	–
CCc1ccc2nc(NC(=O)CN3C(=O)NC4(CCCC4)C3=O)sc2c1	·	–	–	·	–	·	·	·	·
Cc1cc(C)c2c(NC(=S)NC(=O)c3ccccc3)n[nH]c2n1	42[inhibitor]	–	–	–	–	–	–	–	–
CCCCCc1ccc(OCCOCCn2c[n+](C)c3ccccc32)c(CCCCC)c1	–	–	–	–	–	232	–	–	–
CCCCOc1ccc(CONS(=O)(=O)c2ccc(NC(C)=O)cc2)cc1Cl	160.0	–	–	–	–	–	–	–	–
O=C(NCCCN1CCCC1=O)c1ccc(S(=O)(=O)Nc2cccc(C(F)(F)F)c2)cc1	·	–	–	·	–	·	·	·	·
CCOc1cccc(C2C(C(=O)c3ccc(C)o3)=C(O)C(=O)N2Cc2ccncc2)c1 (stereo not given)	–	–	–	–	–	–	·	·	·
CCOc1c(Br)cc(CNCc2cccs2)cc1OC	–	–	–	–	–	–	·	·	·
COc1ccccc1OCC(=O)NCCSCc1ccc(Cl)cc1	132	–	–	–	–	–	–	–	–
CCOc1cc(CNCc2ccncc2)cc(Br)c1OCc1ccc(F)cc1	–	–	–	–	–	142.0	–	–	–
